Several values for one entry are separate records, joined by “and”; a condition that tells them apart may be missing. Equal values may be shown once. About 83,000 compounds went through this panel and 20% of them were active in at least one assay; those are over-represented in the sample as a whole.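 Note: values are percent growth. 100 is the growth of untreated cells, values between 100 and 0 indicate rising inhibition; between -100 and 0 indicates cell death.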 Activity calls are given as the source filed them. How the source made its calls: active means growth percent below 10; inactive means the rest.

This test relates to MALME-3M melanoma. As to the kind of experiment: NCI-60 one-dose screen, 48 h (100 = growth as untreated, 0 = no growth, -100 = all killed). Particulars: 10 µM.
Take `C=NCC#N`: the growth was 95.6% (inactive) and 111% (inactive).

On to `COC(=O)C1C(O)C(C)C(O)C(C)/C=C\C=C(C)C(=O)Nc2c(C)c(OC(C)=O)c3c(c2O)C(=O)C(C)=C2OCOC(=C23)C(C)=CC(C)(O)C(O)C(C)C1O` (centres undefined), for which the growth is 97.9% (inactive).

With `[Cl][Hg][c]1ccc(Cl)s1`, the growth was -69.8% (active).

Consider `CC(C)c1cc([N+](=O)[O-])cc([N+](=O)[O-])c1O`, for which the growth was 137% (inactive).

Consider `COS(=O)(=O)c1ccccc1`, for which the growth was 111% (inactive).

Consider `[O-][n+]1ccccc1S`, for which the growth is 110% (inactive).

For the molecule `COC(C(=O)C(O)C(C)O)C1Cc2cc3cc(OC4CC(OC(C)=O)C(OC5CC(O)C(OC)C(C)O5)C(C)O4)cc(O)c3c(O)c2C(=O)C1OC1CC(OC2CC(OC3CC(C)(O)C(OC(=O)C(C)C)C(C)O3)C(O)C(C)O2)C(O)C(C)O1` (centres undefined), the growth was -89.1% (active).

Turning to `C/C1=C\[C@H](C)C[C@H](C)OC(=O)C[C@H](c2ccc(O)cc2)NC(=O)[C@@H](Cc2c(Br)[nH]c3ccccc23)N(C)C(=O)[C@H](C)NC(=O)[C@@H](C)C1`, the growth is -65% (active).

In the case of `Oc1c(I)cc(I)cc1I`, the growth is 121% (inactive).

For `COc1ccc2c(ccc3oc([N+](=O)[O-])cc32)c1`, the growth was -55% (active).

With `CC(C)(C)OOC(=O)/C=C\C(=O)OOC(C)(C)C`, the growth is 141% (inactive).

For the molecule `CC12OOC(c3ccccc31)c1c2ccc2ccccc12` (centres undefined), the growth was -88.4% (active).

In the case of `COc1cc(/C=C/[N+](=O)[O-])cc(Br)c1OC`, the growth was 98.1% (inactive).

Take `COc1ccc(/C=C\[N+](=O)[O-])cc1OC`: the growth is 155% (inactive) and 105% (inactive).

These data come from PubChem BioAssay (NCI).
